# Columns and labels:
# [1] = target: Calcium/calmodulin-dependent protein kinase type 1 (Homo sapiens) (UniProt Q14012); conditions: at 1 µM
# [2] = target: Calcium/calmodulin-dependent protein kinase type 1 (Homo sapiens) (UniProt Q14012); conditions: at 10 µM
# [3] = target: Calcium/calmodulin-dependent protein kinase type II subunit beta (Homo sapiens) (UniProt Q13554); conditions: at 1 µM
# [4] = target: Calcium/calmodulin-dependent protein kinase type II subunit beta (Homo sapiens) (UniProt Q13554); conditions: at 10 µM
# [5] = target: Calcium/calmodulin-dependent protein kinase type II subunit gamma (Homo sapiens) (UniProt Q13555); conditions: at 1 µM
# [6] = target: Calcium/calmodulin-dependent protein kinase type II subunit gamma (Homo sapiens) (UniProt Q13555); conditions: at 10 µM
# [7] = target: Calcium/calmodulin-dependent protein kinase type II subunit delta (Homo sapiens) (UniProt Q13557); conditions: at 1 µM
# [8] = target: Calcium/calmodulin-dependent protein kinase type II subunit delta (Homo sapiens) (UniProt Q13557); conditions: at 10 µM
# [9] = target: T1, Calcium/calmodulin-dependent protein kinase type IV (Homo sapiens) (UniProt Q16566); conditions: at 1 µM
# T1 sequence (whole entry): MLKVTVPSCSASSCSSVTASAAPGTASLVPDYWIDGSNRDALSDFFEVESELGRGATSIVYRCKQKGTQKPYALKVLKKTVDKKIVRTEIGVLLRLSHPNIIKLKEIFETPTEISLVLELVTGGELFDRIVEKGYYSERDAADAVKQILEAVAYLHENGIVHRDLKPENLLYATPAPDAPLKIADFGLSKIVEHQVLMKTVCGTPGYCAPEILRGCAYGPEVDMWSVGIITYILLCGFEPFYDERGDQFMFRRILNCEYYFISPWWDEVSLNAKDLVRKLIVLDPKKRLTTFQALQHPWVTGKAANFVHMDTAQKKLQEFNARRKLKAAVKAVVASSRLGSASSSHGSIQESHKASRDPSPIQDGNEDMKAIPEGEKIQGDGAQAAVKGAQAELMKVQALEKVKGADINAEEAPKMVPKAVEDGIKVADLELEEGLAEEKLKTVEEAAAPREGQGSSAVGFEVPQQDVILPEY
# [10] = target: T1, Calcium/calmodulin-dependent protein kinase type IV (Homo sapiens); conditions: at 10 µM
# Sequence of Calcium/calmodulin-dependent protein kinase type 1 (Homo sapiens) (Q14012 whole entry, looked up): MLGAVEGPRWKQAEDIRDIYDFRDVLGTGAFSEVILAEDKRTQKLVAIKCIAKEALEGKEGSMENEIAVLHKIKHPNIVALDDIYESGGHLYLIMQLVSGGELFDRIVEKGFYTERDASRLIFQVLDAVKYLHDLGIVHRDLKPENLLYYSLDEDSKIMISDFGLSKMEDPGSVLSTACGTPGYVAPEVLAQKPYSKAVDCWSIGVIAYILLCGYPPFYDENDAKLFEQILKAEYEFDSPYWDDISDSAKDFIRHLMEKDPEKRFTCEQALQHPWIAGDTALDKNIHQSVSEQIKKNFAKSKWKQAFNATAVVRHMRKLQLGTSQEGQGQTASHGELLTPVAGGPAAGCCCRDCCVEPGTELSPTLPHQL
# Sequence of Calcium/calmodulin-dependent protein kinase type II subunit delta (Homo sapiens) (Q13557 whole entry): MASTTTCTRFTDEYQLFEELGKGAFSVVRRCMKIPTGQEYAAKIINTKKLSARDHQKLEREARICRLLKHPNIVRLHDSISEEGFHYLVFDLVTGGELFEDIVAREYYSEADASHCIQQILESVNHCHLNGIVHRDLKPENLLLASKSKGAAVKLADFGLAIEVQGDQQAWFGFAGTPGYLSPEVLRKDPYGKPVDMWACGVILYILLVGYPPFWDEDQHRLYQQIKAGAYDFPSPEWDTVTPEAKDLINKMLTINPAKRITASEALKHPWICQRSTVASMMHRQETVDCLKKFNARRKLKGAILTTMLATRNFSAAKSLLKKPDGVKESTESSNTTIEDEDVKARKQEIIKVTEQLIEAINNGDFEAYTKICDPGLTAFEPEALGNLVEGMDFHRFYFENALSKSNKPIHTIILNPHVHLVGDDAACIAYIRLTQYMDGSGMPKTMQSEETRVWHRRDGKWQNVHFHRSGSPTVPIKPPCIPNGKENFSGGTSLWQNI
# Sequence of Calcium/calmodulin-dependent protein kinase type II subunit beta (Homo sapiens) (Q13554 whole entry): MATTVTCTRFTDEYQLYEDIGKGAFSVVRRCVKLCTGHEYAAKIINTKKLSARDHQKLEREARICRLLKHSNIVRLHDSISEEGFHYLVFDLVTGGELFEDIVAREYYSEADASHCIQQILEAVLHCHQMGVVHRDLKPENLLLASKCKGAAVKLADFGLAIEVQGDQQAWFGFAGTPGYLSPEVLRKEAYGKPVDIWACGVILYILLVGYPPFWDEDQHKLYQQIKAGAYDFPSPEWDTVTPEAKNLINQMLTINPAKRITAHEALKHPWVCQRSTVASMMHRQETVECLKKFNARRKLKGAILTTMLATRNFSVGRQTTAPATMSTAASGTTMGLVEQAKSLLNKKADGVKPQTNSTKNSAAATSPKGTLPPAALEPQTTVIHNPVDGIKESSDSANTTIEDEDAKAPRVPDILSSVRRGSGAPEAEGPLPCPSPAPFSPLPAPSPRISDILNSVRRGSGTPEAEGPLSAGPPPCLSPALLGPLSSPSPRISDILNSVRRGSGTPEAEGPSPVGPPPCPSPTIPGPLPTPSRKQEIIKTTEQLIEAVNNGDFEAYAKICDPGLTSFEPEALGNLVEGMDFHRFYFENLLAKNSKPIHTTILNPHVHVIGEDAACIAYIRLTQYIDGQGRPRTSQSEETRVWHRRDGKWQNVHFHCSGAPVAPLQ
# Sequence of Calcium/calmodulin-dependent protein kinase type II subunit gamma (Homo sapiens) (Q13555 whole entry): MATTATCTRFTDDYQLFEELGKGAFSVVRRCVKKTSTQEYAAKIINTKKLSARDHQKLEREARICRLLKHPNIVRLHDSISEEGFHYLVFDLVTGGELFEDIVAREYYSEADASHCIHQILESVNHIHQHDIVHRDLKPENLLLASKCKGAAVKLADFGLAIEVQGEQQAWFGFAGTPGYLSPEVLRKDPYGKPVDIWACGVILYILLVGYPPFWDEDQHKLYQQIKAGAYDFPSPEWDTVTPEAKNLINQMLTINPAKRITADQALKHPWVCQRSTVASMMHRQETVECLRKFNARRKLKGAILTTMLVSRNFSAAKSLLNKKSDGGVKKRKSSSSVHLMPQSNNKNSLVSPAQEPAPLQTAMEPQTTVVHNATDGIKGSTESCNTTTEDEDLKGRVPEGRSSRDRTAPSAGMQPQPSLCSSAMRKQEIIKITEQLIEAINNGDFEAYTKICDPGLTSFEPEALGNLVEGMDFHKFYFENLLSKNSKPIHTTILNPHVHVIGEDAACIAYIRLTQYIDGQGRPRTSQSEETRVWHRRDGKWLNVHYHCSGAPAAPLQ
SMILES,residual activity [1],residual activity [2],residual activity [3],residual activity [4],residual activity [5],residual activity [6],residual activity [7],residual activity [8],residual activity [9],residual activity [10]
Cn1cnc2cc3c(Nc4cccc(Br)c4)ncnc3cc21,103%,54%,93%,89%,85%,43%,97%,52%,105%,86%
Cc1ccc(S(=O)(=O)/C=C/C#N)cc1,95%,77%,101%,88%,103%,94%,104%,107%,108%,86%
O=Nc1c(-c2c(O)[nH]c3ccccc23)[nH]c2ccccc12,72%,21%,33%,11%,12%,1%,10%,2%,66%,10%
N#Cc1cnc2cnc(NCc3cccnc3)cc2c1Nc1ccc(F)c(Cl)c1,42%,26%,-2%,1%,0%,-1%,-1%,0%,98%,102%
N#C/C(=C(\N)Sc1ccc(N)cc1)c1ccccc1C(F)(F)F,83%,95%,79%,86%,90%,86%,62%,47%,107%,83%
NC(=O)c1ccc2[nH]c(-c3ccc(Oc4ccc(Cl)cc4)cc3)nc2c1,94%,92%,87%,43%,92%,58%,91%,61%,108%,108%
COc1cc2ncnc(Nc3ccc(O)c(Br)c3)c2cc1OC,104%,61%,73%,62%,68%,18%,79%,28%,122%,67%
CC(C)n1cnc2c(NCc3ccccc3)nc(NCCCO)nc21,80%,68%,84%,66%,94%,59%,86%,58%,112%,90%
O=C1c2ccccc2-[n+]2ccc3c([nH]c4ccccc43)c21,81%,68%,92%,76%,103%,78%,95%,81%,102%,93%
Oc1n[nH]c2nnc(-c3c(-c4ccccc4)nn4ccccc34)cc12,92%,79%,91%,80%,90%,78%,87%,82%,105%,96%
Oc1ccc(-c2nc(-c3ccc(F)cc3)c(-c3ccncc3)[nH]2)cc1,111%,100%,92%,52%,110%,89%,98%,76%,115%,99%
CCOc1cc2ncnc(Nc3cccc(Br)c3)c2cc1OCC,107%,84%,91%,64%,82%,40%,85%,38%,97%,93%
O=C1NC(=O)/C(=C/c2ccc3c(c2)OC(F)(F)O3)S1,86%,83%,94%,71%,102%,86%,106%,82%,99%,72%
CCC(=O)Nc1ccc2ncnc(Nc3cccc(Br)c3)c2c1,96%,98%,90%,80%,100%,74%,109%,79%,123%,73%
COc1ccc(OC)c2c(=S)c3ccccc3[nH]c12,96%,77%,92%,54%,90%,54%,95%,62%,100%,84%
Cc1nc2cc3nc(-c4cccs4)cnc3cc2n1C,109%,107%,100%,93%,103%,84%,106%,85%,129%,101%
CNc1cc2c(Nc3cccc(Br)c3)ncnc2cn1,95%,65%,87%,51%,93%,32%,85%,42%,110%,56%

SMILES,residual activity [1],residual activity [2],residual activity [3],residual activity [4],residual activity [5],residual activity [6],residual activity [7],residual activity [8],residual activity [9],residual activity [10]
O=c1c2ccccc2[nH]c(=S)n1CCN1CCC(=C(c2ccc(F)cc2)c2ccc(F)cc2)CC1,110%,113%,102%,79%,115%,100%,105%,91%,108%,95%
Nc1n[nH]c2nnc(-c3c(-c4ccccc4)nn4ccccc34)cc12,101%,79%,93%,80%,103%,92%,94%,93%,95%,64%
Cn1nc2c3c(cccc31)C(=O)c1ccccc1-2,75%,74%,77%,67%,87%,37%,85%,36%,96%,62%
COc1cc2ncnc(Nc3ccc(Oc4ccccc4)cc3)c2cc1OC,102%,76%,88%,84%,102%,102%,105%,111%,103%,104%
Cn1cc(/C=C2\C(=O)Nc3ccc(S(N)(=O)=O)cc32)c2ccccc21,54%,12%,65%,58%,23%,-1%,23%,7%,120%,62%
Nc1ccc2ncnc(NCCc3ccc(Oc4ccccc4)cc3)c2c1,107%,87%,72%,43%,24%,11%,31%,14%,108%,106%
Nc1cccc(-c2cc3c(Oc4cccc(O)c4)ncnc3[nH]2)c1,88%,66%,75%,23%,40%,10%,42%,10%,–,–
COc1cc2ncnc(N3CCN(C(=O)Nc4ccc(Oc5ccccc5)cc4)CC3)c2cc1OC,104%,97%,80%,89%,111%,100%,104%,93%,122%,97%
O=C(Nc1cccc(Nc2cc(Nc3cccc(C(F)(F)F)c3)ncn2)c1)C1CC1,114%,57%,91%,86%,98%,74%,97%,67%,116%,94%
CO[C@H]1C[C@@H]2CC[C@@H](C)[C@@](O)(O2)C(=O)C(=O)N2CCCC[C@H]2C(=O)O[C@H]([C@H](C)C[C@@H]2CC[C@@H](O)[C@H](OC)C2)CC(=O)[C@H](C)/C=C(\C)[C@@H](O)[C@@H](OC)C(=O)[C@H](C)C[C@H](C)/C=C/C=C/C=C/1C,108%,84%,92%,79%,103%,96%,109%,99%,131%,119%
CN(C)c1ccc(/C=C2\C(=O)Nc3ccccc32)cc1,122%,116%,101%,76%,92%,46%,89%,35%,87%,89%
O=C1Nc2ccccc2/C1=C1/Nc2ccccc2/C1=N\OCCC(O)CO (stereo not drawn),64%,15%,27%,4%,6%,0%,6%,1%,15%,9%
Cc1ccc(NC2=CC(=O)c3sc(C)nc3C2=O)cc1,92%,74%,89%,81%,104%,98%,95%,98%,113%,96%
CCN(CC)CCCCN1c2ccccc2Oc2ccc(Cl)cc21,107%,89%,106%,93%,111%,97%,112%,112%,126%,118%
O=C(O)c1ccc2c3c1cccc3c(=O)n1c3ccccc3nc21,108%,117%,88%,51%,88%,31%,80%,31%,94%,21%
CC(C)n1cnc2/c(=N/c3cccc(Cl)c3)nc(NCCO)[nH]c21,87%,71%,75%,41%,13%,6%,19%,11%,103%,66%

# — ChEMBL document CHEMBL2218924, “A broad activity screen in support of a chemogenomic map for kinase signalling research and drug discovery” (Biochem J, 2013)
